IL1B secr inh – blocks inflammasome-driven IL-1 beta release; activity change, % at 57.5 µM; actives 4.7% (n = 360,000); THP-1 LPS/ATP IL-1B secretion, AlphaLISA, 16 h; hits give low values; in the data active = activity change below about -50%; inconclusive = mostly about -30% to -49%; note: % is set by controls: 0 for no effect and ±100 for the full control effect
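Secreted IL-1B measured by AlphaLISA bead assay after 16 h compound exposure of THP-1 cells; compounds (final up to 57.5 uM) added 1 h before LPS (250 ng/mL) and ATP (1.25 mM) stimulation; lower signal means less secretion.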
MCF10A rereplic – inducers of DNA re-replication in MCF 10A breast cells | MCF 10A DNA re-replication, Hoechst nuclear intensity, 48 h | Potency, µM (titrated, usually from 46.1 µM), inactives show at the top dose activity, positive = re-replication, hits mostly activators | actives 2.9% (n = 350,000) | AID 624296; note: potency is the fitted concentration of half-maximal effect; % of control where 0% means no effect; nearly all actives have a fitted effect of over 50% in size
SW480 rerep – DNA re-replication induction in SW480 cells | Potency, µM (highest dose often 46.1 µM), without a hit: at the top dose re-replication activation, hits mostly activators | actives 1.8% (n = 340,000) | SW480 DNA re-replication, Hoechst DNA content imaging, 48 h; note: potency is the fitted concentration of half-maximal effect; % of control where 0% means no effect; nearly all actives have a fitted effect of over 55% in size
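Cells (250 per well) received 23 nL compound or DMSO by pin tool and were kept 48 hr at 37 C, 5% CO2. Nuclei were then stained with Hoechst for 40 min and scanned for DNA content.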
TDP1 cell CPT – DT40-hTDP1 cell growth loss with CPT | chicken DT40 Tdp1-/-;hTDP1 cells + 20 nM CPT, ATP luminescence, 48 h | Potency, µM (highest dose often 46.2 µM), without a hit: top-dose activity change, negative = growth inhibition, hits mostly inhibitors | actives 12% (n = 420,000) | AID 686979; note: potency is the fitted concentration of half-maximal effect; % is set by controls: 0 for no effect and ±100 for the full control effect; nearly all actives have a fitted effect of over 55% in size
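Chicken DT40 Tdp1-/- cells stably complemented with human TDP1 were seeded at 400 cells/well in medium containing 20 nM camptothecin, exposed to pin-transferred compounds, and grown at 37 °C for at least 48 hr. Viability was read as ATP luminescence.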
BCR signal inh – chronic active BCR signaling inhibition. ABC-DLBCL IkBa-CBG/CBR reporter, luminescence ratio, 4 h. actives 0.05% (n = 340,000). Potency, µM (series often up to 46.1 µM), without a hit: at the top dose activity change, negative = inhibition, most hits filed as inhibitors; active = well fitted inhibition curve with a large enough effect in the signal ratio, with a control signal flat, not every such curve was filed as active; inconclusive = small, poorly fitted or top-dose-only effect, or effect the other way, or a change in a side signal; the % refers to the signal ratio;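 note: potency is the fitted concentration of half-maximal effect; plate controls were basal doxycycline-induced cells for no effect and cells given 10 µM MG132 for full effect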
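Cell line TMD8 (human ABC DLBCL), stably expressing tet-inducible CBG68-IkBa fusion and CBR; IMDM/0.5% FBS; cpd up to 46 uM; dox induction, 4 h, 37C/5% CO2; dual luminescence; green/red ratio; MG132 control.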
DT40 TDP1 no CPT – qHTS for Inhibitors of human tyrosyl-DNA phosphodiesterase 1 (TDP1): qHTS in cells in absence of CPT. DT40 Tdp1-/- hTDP1 cells, no CPT, ATP luminescence, 48 h. Potency, µM (series often up to 46.2 µM), inactives show at the top dose activity change, negative = growth inhibition, most hits filed as inhibitors. actives 15% (n = 420,000). AID 686978, 2013; note: potency is the fitted concentration of half-maximal effect; % is set by controls: 0 for no effect and ±100 for the full control effect; nearly all actives have a fitted effect of over 55% in size
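A cellular qHTS used chicken DT40 cells lacking endogenous Tdp1 but carrying stably transfected human TDP1. Compounds were applied without camptothecin, and cell growth kinetics were judged by ATP-dependent luminescence after ≥48 hr.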
* = called active by the depositor; ? = inconclusive; / = not tested or not shown; [ ] = another dose, or the depositor's remark. This is a sample that favours compounds with a hit; in the whole collection about 19% have one here. Unless noted, calls come from the whole dose curve; as a rule, active = well fitted curve in the direction sought with a large enough effect; inconclusive = small, poorly fitted or top-dose-only effect, or another doubt; inactive = no such curve, though single readings can be large; an effect the other way counts as inactive or inconclusive.

SMILES	IL1B secr inh	MCF10A rereplic	SW480 rerep	TDP1 cell CPT	BCR signal inh	DT40 TDP1 no CPT
Cc1ccc(Cn2nnc3c(=O)[nH]c(C4CCCN(C(=O)Nc5ccc(F)cc5)C4)nc32)cc1 (centres undefined)	9	15%	-10%	?	-1%	18µM*
O=C(CN(C(=O)c1cccc([N+](=O)[O-])c1)C1CCCCC1)Nc1ccc(Cl)c([N+](=O)[O-])c1	-21	22%	-1%	?	-1%	16µM*
O=c1cc(C(Cl)(Cl)Cl)oc2c1ccc1ccccc12	-73*	8.2µM*	13µM*	0.15µM*	?	0.52µM*
Cc1ccc(N=C2NC(=O)/C(=C/c3cccn3C)S2)cc1	41	?	10µM*	6.5µM*	?	4.6µM*
CCCc1nnc(NC(=O)CCC(=O)N2CCN(c3ccccc3)CC2)s1	12	-1%	?	-11%	-13%	-5%
Cc1cc(NC(=O)CS(=O)(=O)c2cn(Cc3cccc(Br)c3)c3ccccc23)no1	-54*	/	/	26µM*	/	?
COc1ccc(-n2c(C)c(C(C)=O)c3cc(OC(=O)COc4ccccc4)ccc32)cc1	/	/	/	6.5µM*	/	7.3µM*
C#CCN(C[C@H]1[C@H](OC(=O)Nc2c(C)noc2C)[C@H](OC(=O)Nc2c(C)noc2C)C[C@@H](C(=O)OC)[C@H]1C(=O)OC)S(=O)(=O)c1ccc(C)cc1	-10	/	/	21µM*	/	15µM*
CC(C)OCCCNC(=O)C1CCN(S(=O)(=O)c2ccc3nc4c(c(C(=O)O)c3c2)CCCCC4)CC1	33	3%	-18%	15%	1%	11%
CC1Cc2ccccc2N1C(=O)CSc1nnc(-c2cccc(Cl)c2)o1 (centres undefined)	/	/	/	15µM*	/	?
CC(C)CN(c1ccccc1)S(=O)(=O)c1nnc(NC(=O)c2ccco2)s1	-14	11%	-14%	?	?	?
COc1ccc(-c2csc(NC(=S)NC(=O)c3ccccc3)n2)cc1Br	-22	?	-9%	-17%	0%	?
Cn1c(=O)c2c(nc(CCC3CCCC3)n2C)n(C)c1=O	0	5%	-3%	?	/	?
O=C(Cn1c(-c2cccs2)cc2cc(F)ccc21)NCCCN1CCN(c2ccccc2F)CC1	/	/	/	21µM*	/	21µM*
COc1ccc(NC(=O)C2Cc3c(-c4cccc(F)c4)ccnc3O2)cc1 (centres undefined)	-10	/	/	21µM*	/	?
CC1CN(CC(O)c2ccc(Br)cc2)CCO1 (centres undefined)	6	-3%	-10%	22%	/	-6%
O=c1[nH]c(C2CCN(S(=O)(=O)c3cccc([N+](=O)[O-])c3)CC2)nc2c1nnn2Cc1ccccc1	23	-17%	9%	11%	0%	?
COC(=O)c1cccc(/C=N/NC(N)=S)c1O	-26	24%	?	0.18µM*	-11%	0.26µM*
CCCCCCCC(=O)NNC(=O)c1c(O)c2ccccc2n(CCC)c1=O	13	20%	3%	?	-1%	23µM*
COC(=O)c1ccc2nc(-c3cccc(Br)c3)c(Cc3cccc(F)c3)n2c1	36	/	/	?	/	?
Cc1ccc(C)c(NC(=O)CSc2nc(=O)n(CCN(C)C)c3c2CCC3)c1	/	/	/	-16%	?	-1%
COc1cccc2oc(-c3ccc(O)cc3)cc(=O)c12	/	/	/	2%	/	-23%
Cc1sc2nc(C3CC3)nc(SCC(=O)NCc3ccco3)c2c1C	12	?	1%	?	?	?
CCN(CC(=O)NCc1cccs1)C(=O)c1ccc(-c2ccccc2F)o1	12	-5%	2%	?	?	18µM*
Cc1ccc(C)c(N2CCN(c3nc4ccccc4c4nc(CCn5nc(C)cc5C)nn34)CC2)c1	/	/	/	-24%	/	-1%
SMILES	IL1B secr inh	MCF10A rereplic	SW480 rerep	TDP1 cell CPT	BCR signal inh	DT40 TDP1 no CPT
CC1CN(c2c(F)c(N)c3c(=O)c(C(=O)O)cn(C4CC4)c3c2F)CC(C)N1 (centres undefined)	/	-2%	-8%	/	/	/
CCCN1CCC(=O)N([C@H](CSc2ccc(Br)cc2)Cc2ccccc2)CC1	-9	6%	-29%[9.22 µM]	?	0%	?
CCOC(=O)Cc1csc(SCC(=O)NC2CCCC2)n1	15	0%	-5%	-6%	0%	-9%
CN(C)C(=O)c1sccc1Oc1ccc(F)cc1[N+](=O)[O-]	-4	3%	1%	6%	2%	0%
CCOc1cc(/C=N/Nc2cc(C)nc(-n3nc(C)cc3C)n2)ccc1O	113	?	?	2.6µM*	?	2.3µM*
O=C(N/N=C/c1ccccc1)c1c(O)c2ccccc2[nH]c1=O	13	10%	-5%	9.2µM*	?	12µM*
CCN(C(=O)CSc1n[nH]c(N)n1)C1CCCCC1	-11	-3%	?	-29%	-2%	23%
Cc1ccc(O)c(NC(=S)NC(=O)c2ccccc2Cl)c1	-58*	?	11%	?	?	?
CC(C)(C)C(=O)CSc1n[nH]c(-c2ccccc2)n1	/	/	/	-25%	/	?
CCCCC[C@H](O)/C=C/[C@H]1C=CC(=O)[C@@H]1C/C=C\CCCC(=O)O	/	21%	-1%	15%[4.12 µM]	?	8%[4.12 µM]
COc1ccccc1C(=O)NC(=S)Nc1ccccc1N1CCCC1	/	/	/	/	2%	/
Cc1ccccc1NC(=O)c1sc2nc3c(c(-c4ccco4)c2c1N)CCC3	-69*	?	9.2µM*	?	?	?
CCN(CC)S(=O)(=O)c1ccc(C)c(C(=O)Oc2cccc(-c3cnc4ccccc4n3)c2)c1	3	-45%	12%	?	0%	21µM*
Cc1nn(CC(=O)Nc2ccccn2)c(C)c1Br	14	0%	-2%	8.2µM*	1%	?

From PubChem
